The list is not random: actives were taken first. Their share in the collection is about 5%.
EBI2 antag: EBI2 receptor antagonists, beta-arrestin recruitment, primary screen, cell-based, luminescence, 7a,25-OHC stimulation, uHTS | G-protein coupled receptor 183 (Homo sapiens), P32249 | 7a,25-OHC stimulated | inhibition, % at 5 µM | actives 0.81% (n = 360,000) | AID 651636, 2012; in the data active means inhibition above about 38%;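 further: enzyme fragment complementation signal reports receptor beta-arrestin coupling in cells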
Target sequence (P32249 whole entry, looked up, the tested form may be a part): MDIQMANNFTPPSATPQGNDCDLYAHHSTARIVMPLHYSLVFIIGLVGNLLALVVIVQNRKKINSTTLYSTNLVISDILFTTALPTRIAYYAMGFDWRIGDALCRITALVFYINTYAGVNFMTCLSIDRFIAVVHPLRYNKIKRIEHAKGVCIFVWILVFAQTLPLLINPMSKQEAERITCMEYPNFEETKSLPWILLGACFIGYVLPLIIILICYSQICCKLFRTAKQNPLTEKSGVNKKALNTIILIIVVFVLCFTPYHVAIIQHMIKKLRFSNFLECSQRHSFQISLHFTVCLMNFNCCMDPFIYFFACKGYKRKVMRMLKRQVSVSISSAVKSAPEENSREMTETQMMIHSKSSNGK
SENP7 inh: SENP7 protease inhibitors, primary screen, biochemical, luminescence, uHTS. recombinant SENP7, Z-RLRGG-aminoluciferin luminescence, 40 min. inhibition, % at 5 µM. actives 1.5% (n = 330,000). AID 434973, 2010;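 active means inhibition above about 50% at the single test dose, limit read from the data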
SENP6 block: SENP6 protease inhibitors, primary screen, biochemical, luminescence, uHTS; actives 1.8% (n = 330,000); AID 2599, 2010; Recombinant SENP6 catalytic domain, aminoluciferin luminescence; inhibition, % at 10 µM;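 active means inhibition above about 50% at the single tested dose, limit read from the data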
SENP8 block-1: SENP8 protease inhibitors, primary screen, biochemical, luminescence | Sentrin-specific protease 8 (Homo sapiens), Q96LD8 | actives 1.2% (n = 330,000) | purified SENP8, Z-RLRGG-aminoluciferin cleavage | inhibition, % at 10 µM; in the data active means inhibition above about 50%
Target sequence (Q96LD8 whole entry, looked up): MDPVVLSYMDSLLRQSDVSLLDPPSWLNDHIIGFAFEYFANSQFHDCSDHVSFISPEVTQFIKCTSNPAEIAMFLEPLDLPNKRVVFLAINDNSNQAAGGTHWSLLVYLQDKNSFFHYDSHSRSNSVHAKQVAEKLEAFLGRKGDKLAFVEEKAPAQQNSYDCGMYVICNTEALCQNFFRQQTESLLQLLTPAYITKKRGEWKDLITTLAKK
SENP8 block-2: human SENP8 protease inhibitors, primary screen, biochemical, fluorescence, Nedd8 protein substrate, uHTS. inhibition, % at 20 µM. recombinant SENP8. AID 602440, 2012. actives 0.64% (n = 360,000). Sentrin-specific protease 8 (Homo sapiens), Q96LD8; in the data active means inhibition mostly above about 40%, no sharp cut-off; inactive means mostly below about 27%
AHR activator: AHR activators, primary screen, cell-based, luminescence, luciferase reporter, human | Aryl hydrocarbon receptor (Homo sapiens), P35869 | AHR-responsive luciferase reporter cells | activation, % at 5 µM | actives 2.5% (n = 320,000) | AID 2796, 2010; in the data active means activation above about 47%
SENP8 conf: human SENP8 protease inhibitors, confirmation, biochemical, Nedd8 protein substrate, single concentration. shares compounds with SENP8 block-2. purified SENP8, Nedd8-AMC/pro-Nedd8 cleavage fluorescence, 30 min. inhibition, % at 25 µM. actives 15% (n = 1,400). AID 624319, 2012; in the data active means inhibition mostly above about 39%, no sharp cut-off; inactive means mostly below about 34%
Numbers stand for hits; . = inactive; / = no result given; ! = not active in a repeat.

SMILES	EBI2 antag	SENP7 inh	SENP6 block	SENP8 block-1	SENP8 block-2	AHR activator	SENP8 conf
COc1ccc(C(C)(NC(C)=O)c2nc(-c3ccncc3)cs2)cc1 (stereo unspecified)	.	/	/	/	.	/	/
Cc1nc(C)n(C)c(=O)c1-c1ccccc1	.	.	.	.	40	.	.
COc1ccc2c3c1OC1CC(O)C=CC31CCN(C)C2 (stereo unspecified)	.	.	.	.	42.0!	.	.
Cc1ccc(NC(=O)CCC(=O)OCC(=O)c2ccc(Oc3ccc([N+](=O)[O-])cc3)cc2)c(C)c1	.	.	.	.	.	.	/
Cc1cc(C(=O)N/N=C/c2ccc([N+](=O)[O-])o2)c(C)o1	.	.	.	.	42.2	.	.
C/C(=C\C(=O)c1cccnc1)Nc1ccc(O)cc1	.	.	.	.	84	.	.
Cc1ccc(Sc2ncccc2COC(=O)Nc2ccccc2)cc1	.	.	.	.	40.0	.	.
CCCCNc1ccc2c(c1)C1CC2CCN1C(=O)OCc1ccccc1 (stereo unspecified)	.	/	/	/	.	/	/
COC(=O)C1=C(C(=O)OC)C(C(=O)OC)N2C=CC=CC2=C1C(=O)OC (stereo unspecified)	.	/	/	/	.	/	/
CC(C)(C)OC(=O)C[C@@H]1C/C=C\C[C@H](CC(=O)N(CCO)Cc2ccccc2)C(=O)N[C@H](C(C)(C)C)COC1=O	.	.	.	.	.	.	/
CC(C)(C)C(=O)Nc1nc2cc3c(cc2s1)OCO3	.	.	.	.	.	.	/
COc1ccc(-c2cn(-c3ccc(C)c(C)c3)c(=S)[nH]2)cc1OC	.	.	.	.	.	.	/
Cc1ccc(NC(=O)C[n+]2ccn(C3=C([O-])c4ccccc4C3=O)c2)cc1	.	.	.	.	.	.	/
Nc1cccn2c(-c3ccc(Cl)c(Cl)c3)cnc12	.	.	.	.	.	.	/
Cc1cc(=O)c(C(=O)Nc2cccc(C(=O)NC3CC3)c2)nn1-c1ccccc1Cl	.	.	.	.	.	.	/
CN(C)c1cc(Nc2cccc(O)c2)c([N+](=O)[O-])c2nonc12	.	.	.	.	45	.	.
Cc1ccc(NC(=S)N/N=C/c2ccc([N+](=O)[O-])s2)cc1	50	.	.	.	40	.	53
Cc1ccc(CNC(=O)[C@H](C)N2C(=O)N3CCc4c([nH]c5ccccc45)[C@@]3(C)C2=O)cc1	.	.	.	.	.	.	/
CS(=O)(=O)O/N=C1\CCCCC1c1ccc([N+](=O)[O-])cc1[N+](=O)[O-] (stereo unspecified)	.	.	.	.	.	.	/
COc1ccc(-c2nnc(SC)nc2-c2ccc(OC)c([N+](=O)[O-])c2)cc1[N+](=O)[O-]	.	.	.	.	49	.	.
COc1ccccc1N1CCN(S(=O)(=O)c2ccc(-n3cnnn3)cc2)CC1	.	.	.	.	.	.	/
CC(=O)c1oc2ccccc2c1N	.	.	.	.	.	.	/
O=C(c1ccc(Cl)cc1)N1CCN(c2ccc([N+](=O)[O-])c(NCc3cccnc3)c2)CC1	.	.	.	.	45.8	.	.
CCN(CC)S(=O)(=O)c1ccc(N2CCN(c3cccc(OC)c3)CC2)c([N+](=O)[O-])c1	.	.	.	.	43	.	.
CC(C)NC(=O)c1cc(C2CCCCN2C(=O)c2ccccc2)on1 (stereo unspecified)	.	/	/	/	.	/	/
SMILES	EBI2 antag	SENP7 inh	SENP6 block	SENP8 block-1	SENP8 block-2	AHR activator	SENP8 conf
CCN1C(=S)SC(=O)C1=C1C=C(C)OC(C)=C1	.	.	.	.	48.2	.	.
Cc1ccc(Cc2cnc(NC(=O)/C(C#N)=C/c3ccc(-c4ccccc4[N+](=O)[O-])o3)s2)cc1	.	.	.	.	47	.	.
COc1cc(NC(=O)C2CCCCN2)ccc1OCC(C)C (stereo unspecified)	.	.	.	.	27	.	.
Cc1cccc(/C=N\NC(=O)c2ccccc2-n2cccc2)c1	.	.	.	.	.	.	/
O=[N+]([O-])c1ccc(/C=C/c2ccncc2)cc1	.	/	/	/	.	.	/
NC(=O)C1CCN(C(=O)c2ccc(Cl)c(S(=O)(=O)N3CCc4ccccc43)c2)CC1	.	/	/	/	.	/	/
COc1ccccc1CN1CCNC(=O)C1CC(=O)NCCc1cnccn1 (stereo unspecified)	.	.	.	.	.	.	/
C[C@@H]1CN(c2nc3nonc3nc2N2CCSCC2)C[C@H](C)O1	.	.	.	.	41	.	.
Cc1ccc(N=C2N=C(N)c3ccccc32)c(C)c1	.	.	.	.	41.5	.	.
O=C(N/N=C/c1ccc([N+](=O)[O-])o1)c1cc(-c2cccc(Br)c2)nc2ccccc12	.	.	.	.	41.2	.	.
CCCCC(=O)Nc1ccccc1CC	.	.	.	.	.	.	/
COc1ccc(C(=O)N/C(=C\c2ccc(-c3cccc([N+](=O)[O-])c3)o2)C(=O)NCCCN2CCOCC2)cc1	.	/	/	/	35	/	.
CC(C)(C)c1cc(C(=O)NNc2cccc(Cl)c2)n(Cc2ccccc2)n1	.	.	.	.	43	.	.
CCOC(=O)c1c(-c2ccc(C)cc2)csc1NC1=NS(=O)(=O)c2ccccc21	.	.	.	.	.	.	/
Oc1ccc2ccccc2c1C=NNc1ccccn1	.	/	/	/	.	/	/
CCOC(=O)c1sc(=S)n(-c2cc(OC)ccc2OC)c1N	.	.	.	.	40	.	.
COc1cc(Br)c(C(=O)c2nccc3cc(OC)c(OC)cc23)cc1OC	.	92	90	95	113	.	101
CC1(C(=O)NS(=O)(=O)Cc2ccccc2C(F)(F)F)CCN1C(=O)C/C=C/c1ccccc1 (stereo unspecified)	.	/	/	/	.	/	/
Cc1nc(SCc2nc3c(C)cccc3[nH]2)c2oc3ccccc3c2n1	.	.	.	.	.	.	/
Cc1cc(C(F)(F)F)nc(-n2cc(-c3cccc(N)c3)nn2)n1	.	.	.	.	.	.	/
CCNc1nc(NC(C)C)nc(N(C#N)C(C)C(=O)N(C)C)n1 (stereo unspecified)	.	.	.	.	45	.	.
CC1CCN(c2ccc(NC(=S)NC(=O)c3ccco3)cc2)CC1	.	.	.	.	42	.	.
NCCCCCc1cn(CC(=O)NCCCCCCCCCCC(=O)N2CCNCC2)nn1	.	.	.	.	.	.	/
Cc1ccc(C(=O)Nc2ccnc(-c3cccnc3)n2)cc1	.	.	.	.	.	.	/
Cc1cc(C(=O)N/N=C/c2cccnc2)c(C)o1	.	.	.	.	41.0	.	.
O=C(Cc1cc(=O)[nH][nH]1)N/N=C/C=C/c1ccccc1	.	.	.	.	44	.	.
COc1ccc(CCC(C)NC2CCCCCCC2)cc1 (stereo unspecified)	.	.	.	.	49	.	.
CC(C)C(NC(=O)c1ccccc1)C(=O)OCC(=O)N1CCCC1 (stereo unspecified)	.	.	.	.	.	.	/
